Experimental data published in PubChem BioAssay AID1016 (Sanford-Burnham Center for Chemical Genomics, 2008).
In all, about 200,000 compounds went through this assay and about 330 (0.17%) were called active. This excerpt belongs to a sample that is enriched for actives. Unmarked numbers belong to inactive results.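 The calls were made as follows: active = activation factor of 2 or more at 20 µM, a signal rise over negative controls twice the positive control's; inactive = the rest.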 Where a SMILES comes first, the peptide text is derived from it. [ ]: non-standard residue; d: D form. ξ: configuration not given here. ξM = CSCCC(N)C(=O)O

The compounds below were run on alkaline phosphatase, intestinal [Bos taurus] (assay: bovine intestinal alkaline phosphatase activators, primary screen, biochemical, bovine IAP, CDP-star luminescence (AID 1016)). Conditions: purified bovine IAP, 30 min, at 20 µM, stronger effect = higher value, fold of DMSO-control signal, blank-subtracted.

| Structure (SMILES) | activation factor |
| --- | --- |
| NC(=O)C1CCN(C(=O)COc2cccc3cccnc23)CC1 | 1 |
| CC(C)C[C@H](NC(=O)Nc1cccc(C(F)(F)F)c1)C(=O)O | 4.4 (active) |
| Cc1sc2nc(COC(=O)C(NC(=O)c3ccc(Cl)cc3Cl)C(C)C)[nH]c(=O)c2c1C (stereo not drawn) | 0.7 |
| COc1ccc(CC(=O)Nc2ccc3c(c2)CCC3)cc1S(=O)(=O)N1CCOCC1 | 1 |
| CCS(=O)(=O)N1Cc2ccccc2CC1C(=O)Nc1nc2ccc(F)cc2s1 (stereo not drawn) | 1 |
| COc1ccc(C(=O)Nc2ccc(NC(=O)C(C)C)nc2)cc1 | 0.9 |
| CCOC(=O)COc1cc(O)c2c(=O)cc(-c3ccccc3)oc2c1 | 1.1 |
| CCN(CC)S(=O)(=O)c1ccc(OC(C)C)c(N)c1 | 1 |
| CN(C)c1ccc(NC(=O)CSc2n[nH]c(-c3ccco3)n2)cc1 | 1 |
| O=C1Nc2ccc([N+](=O)[O-])cc2C1=Nc1cccc(CO)c1 | 0.9 |
| CC(C)OC(=O)CN1CCN(c2ccc(Cl)cc2)CC1 | 1.1 |
| COc1ccc(-n2c(C)cc(C(=O)CN3C(=O)NC4(CCc5ccccc54)C3=O)c2C)cc1 (stereo not drawn) | 1 |
| N#Cc1c(-c2ccc(Cl)cc2)c2c([nH]c1=S)CCCC2 | 0.8 |
| COc1ccc(OC)c(NC(=S)N2CCc3ccccc3C2)c1 | 1 |
| CCOc1cc(N2CCOCC2)c(OCC)cc1NC(=O)C1=NN(c2cccc(C)c2)C(=O)CC1 | 0.9 |
| COc1ccccc1NC(=O)CN1CCN(S(=O)(=O)c2ccc(Br)cc2)CC1 | 1 |
| O=C(NN1C(=O)C2C3C=CC(O3)C2C1=O)c1ccncc1 (stereo not drawn) | 0.8 |
| CCCn1c(C(Cc2ccccc2)NC(=O)COC)nc2ccccc21 (stereo not drawn) | 0.9 |
| CC(NC(=O)c1ccc(N2CCNCC2)c([N+](=O)[O-])c1)C12CC3CC(CC(C3)C1)C2 (stereo not drawn) | 1.1 |
| Clc1cccc(CN2COc3c(cc(Cl)c4cccnc34)C2)c1 | 0.8 |
| Cc1cccc(-n2cnc(C(=O)NNC(=S)Nc3ccccc3)c2)n1 | 1.6 |
| O=C(CNC(=O)c1cc(=O)[nH]c2ccccc12)Nc1ccc(F)c(F)c1 | 0.9 |
| CCOc1ccc(C(O)Cc2nc3ccccc3n2C)cc1 (stereo not drawn) | 0.8 |
| Cc1ccc(NC(=O)c2csc3c2CCCC3)cc1 | 0.9 |
| CCCCC(CC)CNC(=O)C(=O)C1C(=O)Nc2ccccc21 (stereo not drawn) | 0.9 |

| Structure (SMILES) | activation factor |
| --- | --- |
| C=CCc1cccc2cc(C(=O)NC3CCCC3)c(=O)oc12 | 0.9 |
| CN(c1ccc(OCC(=O)OCC(=O)Nc2cccc([N+](=O)[O-])c2)cc1)S(=O)(=O)c1ccc(F)cc1 | 0.8 |
| Cc1cccc(CC(=O)N2CCN=C2SCc2ccc([N+](=O)[O-])cc2)c1 | 0.8 |
| O=C1c2ccccc2NC(c2ccccc2O)N1NS(=O)(=O)c1ccccc1 (stereo not drawn) | 1 |
| COc1ccc(C2SCCN2S(=O)(=O)c2ccccc2)cc1OC (stereo not drawn) | 1 |
| Cc1ccc(Oc2cc(NC(=O)CCCn3nc(C)c([N+](=O)[O-])c3C)cc([N+](=O)[O-])c2)cc1 | 0.9 |
| CC(=O)N1CCN(S(=O)(=O)c2ccc(C)c([N+](=O)[O-])c2)C1C(C)C (stereo not drawn) | 1 |
| COc1ccccc1N1CCN(c2ccc([N+](=O)[O-])nc2)CC1 | 1 |
| COC(=O)c1cccc([N+](=O)[O-])c1CS(=O)(=O)c1ccc(C)cc1 | 0.8 |
| CC(Sc1nc(-c2ccccc2)cc(C(F)(F)F)n1)C(=O)Nc1ccc2c(c1)OCO2 (stereo not drawn) | 0.9 |
| COc1ccc(F)c(-c2nc(CN3CCC(c4ccccc4)CC3)c(C)o2)c1 | 1.1 |
| CC(=O)Nc1ccc(NC(=O)CSCc2cnn(-c3ccccc3)c2-n2cccc2)cc1 | 0.6 |
| COc1cccc(N(Cc2nnc3n2CCCCC3)C(=O)Nc2ccccc2F)c1 | 1.1 |
| CCOC(=O)C1(Cc2cccc(OC)c2)CCN(C(C)COC)CC1 (stereo not drawn) | 1 |
| Cc1ccc(OCCCC(=O)NC(C)c2ccccc2)c(C)c1 (stereo not drawn) | 1 |
| Cc1ccsc1/C=N/n1c(=S)[nH]nc(C)c1=O | 0.9 |
| COc1ccc(S(=O)(=O)N(C)CC(=O)N2CCCC2)cc1Cl | 1 |
| COc1ccc(N2CCN(C(=O)COc3ccc4c(C)cc(=O)oc4c3)CC2)cc1 | 1.1 |
| COCCNc1cc(NCCOC)c([N+](=O)[O-])cc1[N+](=O)[O-] | 1.3 |
| COc1ccc(CCNC(=O)CSc2nnc3ccc(-c4ccncc4)nn23)cc1 | 1.1 |
| Cc1cccc(CSc2nnc(C)c(=O)n2N)c1 | 1.1 |
| COc1cccc(-c2ccc(C#N)c(SCC(=O)NCCc3ccc(Cl)cc3)n2)c1 | 0.8 |
| COc1ccccc1NC1=NC2(CCCC2)N=C(N)N1 | 0.9 |
| NNC(=O)C1CC(O)CN1S(=O)(=O)c1ccc(Cl)cc1 (stereo not drawn) | 1.1 |
| O=C(NCCC1=CCCCC1)C1CCN(Cc2cnn(-c3ccccc3)c2-n2cccc2)CC1 | 2.5 (active) |

| Structure (SMILES) | activation factor |
| --- | --- |
| Cc1ccc(S(=O)(=O)C2C(=O)NC3(C)CC2c2ccccc2O3)cc1 (stereo not drawn) | 0.9 |
| CC(=O)NCCC(=O)Nc1cc(S(=O)(=O)N2CCOCC2)ccc1N1CCOCC1 | 1 |
| Cc1nc2sc(C(c3ccco3)N3CCOCC3)c(O)n2n1 (stereo not drawn) | 0.9 |
| NC(=O)COC(=O)c1cc(S(=O)(=O)N2CCN(c3ccccc3)CC2)ccc1Cl | 1.1 |
| O=C(Oc1ccc2c(c1)CCC2)N1CCOCC1 | 2.4 (active) |
| COc1ccc(C2/C(=C(/O)c3ccccc3)C(=O)C(=O)N2c2ncccn2)cc1OC (stereo not drawn) | 1 |
| Cc1cc(/C=C2/C(=N)N3C(=NC2=O)SN=C3S(C)(=O)=O)c(C)n1-c1ccccc1 | 1.1 |
| CCc1nnc(NC(=O)C2CC(=O)N(c3ccc4c(c3)OCCO4)C2)s1 (stereo not drawn) | 0.4 |
| CCCn1c(C(O)c2ccc(OCC)cc2)nc2ccccc21 (stereo not drawn) | 19.1 (active) |
| CCCC1OC23CCCCC2C(C#N)(C#N)C1(C#N)C(=N)O3 (stereo not drawn) | 1.1 |
| O=C(Nc1ccc2c(c1)C(=O)OC2)Nc1cccc2ccccc12 | 1.1 |
| CC(C)Nc1nnc(SCC(=O)/C=C2\N(C)c3ccccc3C2(C)C)s1 | 1.1 |
| Cc1ccccc1OCC(=O)Nc1nc(C)c(C(=O)N(C)C)s1 | 1 |
| Cc1ccnc(NC(=O)Cn2ccc([N+](=O)[O-])n2)c1 | 1 |
| CC(=O)Nc1ccccc1OC(=O)N1CCOCC1 | 0.9 |
| Cc1ccc(S(=O)(=O)N2CCN(CC(=O)N/N=C/c3cc([N+](=O)[O-])ccc3Cl)CC2)cc1 | 0.5 |
| COC(=O)CNC(=O)C(CCSC)NC(C)=O (stereo not drawn) (Ac-[ξM]-Gly-OMe) | 1 |
| CC(=O)N/C(=C/c1ccc(OC(F)F)cc1)C(=O)O | 1 |
| CC1=CC=CC2=N/C(=N\S(=O)(=O)c3ccc(F)cc3F)c3ccccc3CN12 | 0.9 |
| CN(c1ccccc1)S(=O)(=O)c1cccc(NC(=O)Cc2c(F)cccc2Cl)c1 | 0.9 |
| Cc1ccc(C(=O)Nc2sc(Cc3ccc4c(c3)OCO4)c(C)c2C(N)=O)cc1 | 0.9 |
| COc1ccc(C2N=C(N)N=C(N)N2c2ccccc2)cc1OC (stereo not drawn) | 3 (active) |
| Cc1c(Br)ccc(NC(=O)COc2ccccc2C(N)=O)c1C | 0.9 |
| COc1ccc(CCNC(=O)CSc2nc(-c3ccc(OC)c(OC)c3)ccc2C#N)cc1 | 2.1 (active) |
| COc1cccc(NC(=S)C(C#N)=C2N(C)c3ccccc3N2C)c1 | 1.1 |

| Structure (SMILES) | activation factor |
| --- | --- |
| O=C(OCC(=O)c1c[nH]c2ccccc12)c1cccc(O)c1 | 1.2 |
| Cc1ccc(C(=O)NC(=S)NCc2cccnc2)cc1 | 1 |
| COC(=O)C1=NN(c2ccccc2)C2C(=O)N(c3ccccc3OC)C(=O)C12 (stereo not drawn) | 0.9 |
| Cc1nn(Cc2ccc(F)cc2)c(C)c1NC(=O)c1cccnc1Cl | 1.1 |
| O=C(CCCn1c(=O)c2sccc2n(CC(=O)NCC2CCCO2)c1=O)NCc1ccco1 (stereo not drawn) | 1 |
| NS(=O)(=O)c1ccc(NC(=O)COC(=O)C2(c3ccc(F)cc3)CCCC2)cc1 | 2.7 (active) |
| COc1ccc(/C=C/C(=O)NC(=S)NN2CCCCC2c2cccnc2)cc1 (stereo not drawn) | 0.7 |
| CC(=O)c1sc(N/N=C/c2ccc(C(C)C)cc2)nc1C | 0.9 |
| CSc1ccc(C(=O)C2CCCN(C(=O)c3ccc(C)nc3)C2)cc1 (stereo not drawn) | 1 |
| Cc1ccc(-n2cnc3ncnc(-c4ccccc4)c32)cc1 | 1.1 |
| CCN(CC(=O)Nc1ccc(Cl)c(S(=O)(=O)N(C)C)c1)Cc1nc2ccccc2c(=O)[nH]1 | 2.1 (active) |
| CN(CCc1ccccn1)C(=O)CCC1CCCN(Cc2ccccc2OC(F)F)C1 (stereo not drawn) | 1.1 |
| CC(=O)c1cccc(NC(=O)[C@@H](NC(N)=O)C(C)C)c1 | 0.9 |
| CN(C)c1ccc(/C=N/NC(=O)c2ccc(Cn3cc(Br)cn3)o2)cc1 | 1 |
| COCCNC(=O)/C(C#N)=C/c1nc(N(C)C)n(-c2ccc(F)cc2)c1Cl | 1 |
| O=C(NCc1ccccc1Cl)C1CCN(S(=O)(=O)N2CCOCC2)CC1 | 1 |
| Cc1ccc([N+](=O)[O-])c(OCCCNCC(C)O)c1 (stereo not drawn) | 1 |
| Cc1[nH]c2c(C(=O)N3CCCC(CCC(=O)NCc4ccccc4F)C3)cccc2c1C (stereo not drawn) | 1.3 |
| CCn1cc(/C=C2/SC(=S)NC2=O)c(C)n1 | 1.1 |
| CCOC(=O)N1CCN(C(c2cccnc2)c2ccc3cccnc3c2O)CC1 (stereo not drawn) | 1.3 |
| C[C@@H](O)c1nc2ccccc2n1N | 0.9 |
| N#C/C(=C/c1cccc([N+](=O)[O-])c1)c1nnc2n1CCCCC2 | 0.5 |
| O=C(COC(=O)c1cccc(Br)c1)Nc1cccc2c1C(=O)c1ccccc1C2=O | 0.8 |
